# Compounds with a hit are over-represented: about 12% of the library has one in this group of screens.
# JMJD2A Tudor inh – qHTS Assay for Inhibitors of JMJD2A-Tudor Domain; Lysine-specific demethylase 4A (Homo sapiens), O75164; AlphaScreen JMJD2A-Tudor / H3K4me3 peptide binding; Potency, µM (titrated, usually from 114 µM), for inactives: at the highest dose activity change, negative = inhibition, hits mostly inhibitors; 4.4% of 390,000 active; AID 504339, 2011; note: % is set by controls: 0 for no effect and ±100 for the full control effect; nearly all actives have a fitted effect of over 50% in size
# BAZ2B inh – qHTS Assay for Inhibitors of BAZ2B | AlphaScreen BAZ2B-H3K14Ac peptide displacement | Potency, µM (titrated, usually from 114 µM), for inactives: top-dose activity change, negative = inhibition, hits mostly inhibitors | 4.4% of 360,000 active | AID 504333, 2011; note: % is set by controls: 0 for no effect and ±100 for the full control effect; nearly all actives have a fitted effect of over 60% in size
#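 AlphaScreen displacement: compounds (up to 110uM) incubated 30 min at room temperature with a preformed 50 nM BAZ2B/50 nM biotinylated H3K14Ac peptide complex in PBS pH 7.4 with Tween-20. Donor and acceptor beads at 10 ug/mL final added, 20 min light-protected before reading.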
# Sfp PPTase inh – qHTS Assay for Inhibitors of Bacillus subtilis Sfp phosphopantetheinyl transferase (PPTase) | Biochemical Sfp PPTase activity, qHTS | Potency, µM, without a hit: largest response in the series, negative = inhibition, most hits filed as inhibitors | 3.5% of 310,000 active;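 note: the enzyme is Sfp with the accession as filed and its product quenches rhodamine fluorescence; 0% = enzyme reaction without inhibitor and -100% = no enzyme wells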
#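 Compounds were incubated with enzyme (final 15 nM) for 15 min at room temperature before substrate addition started the reaction. Fluorescence at 525 nm excitation, 598 nm emission was recorded immediately and after 30 minutes.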
# G9a inh – qHTS Assay for Inhibitors of Histone Lysine Methyltransferase G9a; Histone-lysine N-methyltransferase EHMT2 (Homo sapiens), Q96KQ7; G9a H3K9 monomethylation, AlphaScreen, 2 h; Potency, µM (titrated, usually from 102 µM), for the others: at the top dose activity, negative = inhibition, usual class: inhibitors; 8.8% of 350,000 active; note: % is set by controls: 0 for no effect and ±100 for the full control effect; nearly all actives have a fitted effect of over 75% in size
#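 Signal arises when biotinylated H3K9 peptide, once monomethylated, bridges streptavidin donor and antibody-captured acceptor beads. Enzyme at 20 nM was preincubated 15 min with test compounds; peptide 500 nM and SAM 20 uM then reacted for 2 h.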
# TDP1 inh – qHTS Assay for Inhibitors of Tyrosyl-DNA Phosphodiesterase (TDP1) | 0.28% of 350,000 active | Potency, µM (doses to about 130 µM), without a hit: at the top dose activity change, negative = inhibition, most hits filed as inhibitors | recombinant TDP1, AlphaScreen DNA substrate cleavage | Tyrosyl-DNA phosphodiesterase 1 (Homo sapiens), Q9NUW8; note: % is set by controls: 0 for no effect and ±100 for the full control effect; nearly all actives have a fitted effect of over 40% in size
#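 Steps: enzyme plus compound, 15 min RT; add biotin/phosphotyrosine-FITC oligonucleotide (15 nM final), react 5 min; add donor/acceptor beads (10 ug/ml final), 10 min; read AlphaScreen. Tdp1 at 1 nM final.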
# HP1b chromo inh – HTS for Inhibitors of HP1-beta Chromodomain Interactions with Methylated Histone Tails; AlphaScreen HP1-beta / biotin-H3K9me3 peptide binding; Potency, µM (titrated, usually from 114 µM), without a hit: at the top dose activity change, negative = inhibition, hits mostly inhibitors; 0.56% of 390,000 active; note: nearly all actives have a fitted effect of over 70% in size
#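 AlphaScreen: HP1-beta (50 nM) preformed 30 min with biotin-H3(1-18)K9me3 peptide (50 nM) in PBS pH 7.4, 0.01% Tween-20. Compound added for 30 min at RT, then streptavidin donor/nickel chelate acceptor beads (10 ug/mL) for 30 min.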
# * marks the source's active call; other numbers are inactive results; u = inconclusive; x = no result given; ! = not confirmed by another sample; [ ] = remark or other dose. Calls come from the whole dose curve; as a rule, active = well fitted curve in the direction sought with a large enough effect; inconclusive = small, poorly fitted or top-dose-only effect, or another doubt; inactive = no such curve, though single readings can be large; an effect the other way counts as inactive or inconclusive. Potency is the fitted concentration of half-maximal effect.
SMILES,JMJD2A Tudor inh,BAZ2B inh,Sfp PPTase inh,G9a inh,TDP1 inh,HP1b chromo inh
COc1cccc(CNC(=O)COC(=O)c2cccc(S(=O)(=O)N3CCCC3)c2)c1,0.7%,7.8%,x,-1.6%,4.7%,39.9%
O=C(CCS(=O)(=O)c1ccc(Cl)cc1)Nc1nnc(-c2ccco2)o1,u,u,x,-37.4%,x,37.1%
Cc1ccc(NCc2ccccc2O)cc1,u,u,-4.3%,-5.6%[2.33 µM],7.8%,-4.3%
CC1(C)Cc2c(sc3nnn(Cc4ccccc4)c(=O)c23)CO1,6.5%,-7.2%,-20.8%,12.6µM*,-8.1%,23.6%
CCOC(=O)C1(CCCc2ccccc2)CCN(C(=O)C2CCCN(C(N)=O)C2)CC1 (configuration not stated),-12.5%,5.7%,-0.9%,17.1%,0.0%,29.3%
Cc1ccc(S(=O)(=O)CCC(=O)c2ccc(O)cc2O)cc1,-22.2%,9.4%,-11.3%,39.8µM*,1.0%,62.8%
COc1ccc2[nH]cc(CCNC(=O)Cc3ccc(Cl)cc3)c2c1,-30.3%,u,-0.9%,-8.1%,x,41.9%
CCOC(=O)c1cc2c(=O)n3ccccc3nc2n(CC(C)C)c1=NC(=O)C(C)(C)Oc1ccc(Cl)cc1,-10.6%,6.6%,x,-0.1%[59 µM],5.9%,36.4%
CCCCC(=O)NC(c1cccc([N+](=O)[O-])c1)c1ccc2cccnc2c1O (configuration not stated),31.6µM*,x,x,x,x,48.8%
CC(=NNC(=S)N1CC2CCC(CC2)C1)c1ccncn1,14.1µM*,x,x,x,x,u
Cc1ccc2c(c1)[nH]c1c(=O)n(CCN3CCNCC3)cnc12,-17.7%,0.2%,15.7%,44.7µM*,1.0%,35.3%
Cn1nnnc1Sc1ncnc2scc(-c3cccs3)c12,25.1µM*,10µM*,x,-20.7%[0.501 µM],x,u
Nc1nnc(-c2ccco2)s1,-3.9%,17.1%,5.01µM*,1.7%[2.33 µM],2.6%,38.0%
O=C(Cn1ccn(-c2ccc(F)c(F)c2)c(=O)c1=O)Nc1ccccc1F,-7.6%,2.1%,x,-8.4%[59 µM],1.3%,37.3%
O=C(Nc1cccc(Cl)c1)C1CCCN(c2ncnc3c2nc2n3CCCCC2)C1 (configuration not stated),-23.9%,-21.7%,x,u,0.0%,15.9%
O=C1C(=O)N(O)C2CCCCC2N1O (configuration not stated),u,u,-18.3%,7.94µM*,0.0%,20.7%
COc1ccc(CNC(=O)c2cc3cc(S(=O)(=O)N4CCCCC4)ccc3n2C)c(OC)c1,-7.5%,-2.1%,x,-3.3%[59 µM],5.4%,24.1%[57 µM]
O=C(N/C(=C/c1ccc(Cl)cc1)C(=O)N1CCCC1)c1ccccc1,-9.7%,1.4%,15.2%,-3.6%[12.7 µM],2.5%,19.9%
O=C1C=C(Nc2ccccc2)c2ccccc2C1=O,-31.5%,u,1.9%,39.8µM*,1.2%,u
COc1ccc(C2C=C3CNS(=O)(=O)C3CC2OC(=O)c2ccc(C(F)(F)F)cc2)cc1 (configuration not stated),-28.3%,x,4.6%,x,15.0%,24.1%
CCN(CC)S(=O)(=O)c1cc(NC(=O)C2CCN(c3ncnc4sc(C)c(C)c34)CC2)ccc1Cl,-24.1%,-17.1%,x,44.7µM*,-12.9%,34.3%
COc1ccc(N2CCN(S(=O)(=O)c3cccs3)CC2)cc1,-34.1%,-34.5%,1.6%,25.1µM*,5.2%,-8.8%
COc1ccc2nc(-c3ccc(N(C)C)cc3)sc2c1,-9.7%,x,-26.2%,x,4.4%,x
COc1ccc2oc(=O)c(-c3csc(Nc4ccc(O)cc4)n3)cc2c1,-21.5%,u,25.1µM*,u,0.0%,-16.2%
COc1ccc2c(c1)CC/C(=C/c1ccncc1)C2=O,-15.1%,-31.1%,6.6%,5.9%[59 µM],2.7%,13.0%
